Measured values reported in PubChem BioAssay AID901 (National Center for Advancing Translational Sciences (NCATS), 2007).
In all, about 120,000 compounds went through this assay and fewer than 10 were called active. Roughly 4% stayed inconclusive and do not appear here. Calls follow the shape of the dose curve; as a rule, active = well fitted curve in the direction sought with a large enough effect in the signal ratio (not every such curve was filed as active); inconclusive = small, poorly fitted or top-dose-only effect, or a change in a side signal; inactive = no such curve, though single readings can be large or run the other way; the % refers to the signal ratio. A selection follows.

These molecules were tested against Inositol monophosphatase 1 (Rattus norvegicus) (UniProt P97697) (assay: qHTS Assay for Identifying the Cell-Membrane Permeable IMPase Inhibitors). Settings: CHO-M1 cells, HTRF TR-FRET ratio; series mostly up to 46.1 µM.
Chain of Inositol monophosphatase 1 (Rattus norvegicus) (P97697 whole entry, looked up): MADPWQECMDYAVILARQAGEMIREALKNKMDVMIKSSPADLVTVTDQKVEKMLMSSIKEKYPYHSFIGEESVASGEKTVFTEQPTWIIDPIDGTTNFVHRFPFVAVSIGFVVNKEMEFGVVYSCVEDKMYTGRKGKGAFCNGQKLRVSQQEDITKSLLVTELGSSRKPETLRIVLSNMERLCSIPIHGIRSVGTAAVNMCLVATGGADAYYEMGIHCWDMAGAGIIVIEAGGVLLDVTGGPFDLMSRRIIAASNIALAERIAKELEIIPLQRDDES
Description: NCGC IMPase Assay Overview
Lithium has been widely used for the treatment of bipolar disorder. But lithium has a narrow therapeutic index and it can cause side effects such as thirst, weight gain, tremor, polyuria and memory problems. Although the mechanism for lithium action in treatment of bipolar disorder is still not fully understood, inhibition of inositol monophosphatase (IMPase) and the subsequent depletion of the inositol pool in living cells have been implicated as the primary therapeutic benefit of lithium therapy. Therefore, a selective IMPase inhibitor with reduced side effects might be a good drug candidate to replace lithium for the treatment of bipolar disorder. Several IMPase inhibitors have been discovered previously. However, they are not suitable for therapeutic use because of their poor cell membrane penetrability or oral bioavailability; the development of new cell-permeable IMPase inhibitors is needed.
IMPase catalyzes the hydrolysis of inositol-1-phosphate (IP1) to release free inositol. Binding of an agonist to a Gq coupled GPCR results in the activation of PLC, which hydrolyzes the PIP2 to form inositol-1,4,5-trisphosphate (IP3) and diacyl glycerol (DAG). While DAG activates protein kinase C (PKC), IP3 triggers the elevation of intracellular free Ca2+. The IP3 is very rapidly inactivated by hydrolysis to IP2, IP1 and then inositol by a series of enzymes including IMPase. Free inositols are used for synthesis of PI and thus start another inositol cycle.
To identify new cell-permeable IMPase inhibitors, we developed a cell-based IMPase assay in which the cytosolic IP1 is measured by a time-resolved fluorescence resonance energy transfer (TR-FRET) assay. In this assay, an IP1 specific antibody is used to detect the labeled IP1 tracer. When the cell lysate contains the elevated IP1 due to the inhibition of IMPase, the TR-FRET between the labeled antibody and IP1 tracer is disrupted resulting in a reduction in the total signal. Since the TR-FRET is used, this cell-based assay is a homogenous assay without cell wash and medium change that is suitable for assay miniaturization and HTS.
NCGC IMPase Assay Protocol Summary
A Chinese hamster ovary (CHO) cell line stably expressing the M1 receptor (CHO-M1) was obtained from ATCC and maintained in F-12 Kaighn's media (Invitrogen, Carlsbad, CA, 21127) supplemented with 10 % FBS, 100 units/ml penicillin, 100 ug/ml streptomycin and 250 ug/ml geneticin at 37C, 5% CO2 in a humidified atmosphere. Before the assay, aliquots of cells were frozen and stored at -135C. The assay was performed in 1536-well format. Data are reported for both the ratio of the two emission wavelengths, and also for the component 'donor' channel, Em2=620. […] AC50 values were determined from concentration-response data modeled with the standard Hill equation.
IMPase 1536-well assay protocol:
(1) Plate 4 ul/well (2000 cells) of cell suspension from frozen CHO-M1 Cells in white, tissue culture treated 1536-well plates that are cultured at 37C, 5 % CO2 for 16 to 30 hours.
(2) Add 23 nl/well of compound in DMSO solution. The final titration for each compound was between 0.6 nM and 46 uM.
(3) Add 1 ul of carbachol (50 uM in stimulation buffer containing10mM HEPES, 1mM CaCl2, 0.5 mM MgCl2, 4.2 mM KCl, 146 mM NaCl, 5.5 mM glucose, 50mM LiCl, pH 7.4.
(4) Incubation at 37C, 5 % CO2 for 30 min.
(5) Add 1 ul/well of d2-conjugated IP1 (d2-IP1) and 1 ul/well of Eu+ cryptate conjugated anti-IP1 antibody (Eu+-Ab) prepared in the cell lysis buffer, both from the IP-One kit (Cisbio, MA).
(6) Incubate at room temperature for 10 minutes.
(7) Detect the assay plate (Ex = 320, Em1 =665 and Em2 620) in a ViewLux plate reader.
inositol monophosphatase, IMPase, IMPase inhibitor, lithium, bipolar disorder, IP-One, HTRF, qHTS, NIH roadmap, NCGC
Note: In the gene ID and protein GI references for this assay, rat IMPase is referenced instead of hampster as hamster accession numbers were not available.
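Also: higher means more IMPase inhibition seen as more IP1 and lower FRET ratio.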

outcome, inactive:
O=C(Nc1ccc(O)c(-c2nc3ccccc3o2)c1)c1ccc(-c2cccc(Cl)c2)o1
CC1CCCCN1CC(=O)N1CCCc2c1c(=O)oc1ccc(OCc3ccccc3)cc21 (configuration not stated)
COc1ccc(C2(Nc3cccc(F)c3)C(=O)c3ccccc3C2=O)cc1
Cc1ccc(C(=O)CSc2nc(-c3ccccc3)nc3c2CCCC3)c(C)c1
CCOc1ccc(S(=O)(=O)N/N=C(\C)c2ccc(Cl)c(Cl)c2Cl)cc1
Cc1ccc(C(=O)CC2(O)C(=O)N(CCc3ccccc3)c3ccc(Br)cc32)cc1 (configuration not stated)
COc1ccc2oc(-c3cccc(NC(=O)CSc4ccc(Cl)cc4)c3)nc2c1
CCCC(=O)Nc1ccc2oc(-c3ccc(O)c(Br)c3)nc2c1
COc1cccc(C(=O)Nc2ccc3oc(-c4ccc5ccccc5c4)nc3c2)c1
Cc1cccc(C(CC(=O)NCC2(c3ccccc3)CCCC2)c2ccccc2)c1O (configuration not stated)
Cc1ccc(OCC(=O)Nc2ccccc2Sc2ccc(Cl)cc2)c([N+](=O)[O-])n1
CN(C(=O)CSc1nnc(-c2n[nH]c3ccccc23)o1)c1ccccc1
CC(=O)NC(Cc1ccccc1)C(=O)NC1CCN(c2ncccc2[N+](=O)[O-])CC1 (configuration not stated)
COc1ccc(/C=C/C(=O)OCC(=O)NCc2cccs2)cc1OC
COc1ccc(S(=O)(=O)Nc2cc3c(C(=O)OC(C)C)c(C)oc3c3ccccc23)cc1
CCOC(=O)c1c(C)oc2ccc(N(C(=O)c3ccncc3)S(=O)(=O)c3ccc(CC)cc3)cc12
CCCCOC(=O)/C(C#N)=C/c1ccc(-c2cccc(C(F)(F)F)c2)o1
CCc1ccccc1NC(=O)CSc1nc(C)c(C(=O)Nc2ccccc2)c(-c2ccc(Cl)cc2)c1C#N
Oc1ccccc1-c1nc(/C=C/c2ccc(F)cc2)no1
COc1ccc(NC(=O)CSC2=Nc3ccccc3C3=NC(CC(=O)NCc4ccccc4OC)C(=O)N23)cc1Cl (configuration not stated)
COc1ccc(C(C(=O)NC2CCCCC2)N(C(=O)CCl)c2ccccc2Cl)cc1 (configuration not stated)
COc1ccc(S(=O)(=O)NCCc2cc3ccc(C)c(C)c3[nH]c2=O)cc1
COc1ccc2c(CN3CCN(S(=O)(=O)c4cccs4)CC3)cc(=O)oc2c1
CC(=O)Nc1ccc(NC(=O)CSc2nnc3c4cc(Br)ccc4n(C)c3n2)cc1
CCc1ccccc1NS(=O)(=O)c1ccc2nc(-c3ccccc3)[nH]c2c1
COC(=O)c1ccc(-c2nc3cc(NC(C)=O)ccc3o2)cc1
CCCOc1ccc(NC(=O)C2OC3OC(C)(C)OC3C3OC(C)(C)OC23)cc1 (configuration not stated)
O=C(Nc1nnc(SCc2ccccc2Cl)s1)c1cccc([N+](=O)[O-])c1
CC1=C(C(=O)OCc2ccc(C)cc2)C(c2c(Cl)cccc2Cl)CC(=O)N1 (configuration not stated)
CC(C)Cn1c(-c2ccc(S(=O)(=O)N3CCOCC3)cc2)csc1=Nc1cc(Cl)ccc1Cl
CN(Cc1cccs1)C(=O)Cc1c[nH]c2ccccc12
CCC(C)c1ccc2oc(-c3ccc(NC(=O)c4cc5ccccc5o4)cc3)nc2c1 (configuration not stated)
Cc1cc2nc(-c3ccc(NC(=O)c4cc5ccccc5o4)cc3)oc2cc1C
COc1cc(C2c3c(oc4ccccc4c3=O)C(=O)N2c2nc(C)c(C)s2)ccc1O (configuration not stated)
COc1ccc(C)cc1N(CC(=O)N1CCC(C)CC1)S(=O)(=O)c1ccc(C)cc1
Cc1ccc(-c2cc(C(F)(F)F)c(C#N)c(SCC(=O)Nc3ccccc3)n2)cc1
CN(C)c1ccc(/C=N/N(Cc2ccccc2)c2ccccc2)cc1
CC(=O)NC1C(Oc2ccc(C)cc2)OC2COC(c3ccco3)OC2C1O (configuration not stated)
COCCNC(=O)CSc1nc(-c2ccccc2)[nH]c1-c1ccc(C)cc1
CCOc1ccc(/C=N/NC(N)=S)cc1
O=C(CSc1nc(-c2cccc(F)c2)[nH]c1-c1ccccc1)Nc1ccc2c(c1)OCO2
CCc1cccc(C)c1Nc1c(-c2ccc(N(C)C)cc2)nc2ncccn12
Cc1nnc(SCC(=O)N2CCOCC2)[nH]c1=O
Cc1cc([N+](=O)[O-])ccc1NC(=O)C1CCCO1 (configuration not stated)
CCCn1c(NCc2ccc(N(CC)CC)cc2)nc2ccccc21
COc1ccc(Cl)cc1NC(=O)NCC1CCN(Cc2ccccc2F)CC1
Cc1cc2ccccc2n1CCNC(=O)c1ccc(F)cc1
CN(C)CCCO/N=C(\c1ccccc1)c1ccncc1
CCCCNC(=O)CSc1nc2ccc(NC(=O)CSc3nnc(N)s3)cc2s1
CCOC(=O)c1cc(NC(=O)c2ccc(F)cc2)c(=O)n2c1oc1ccccc12
Cn1c(=O)[nH]c(=O)c2c1nc(NCCc1ccccc1)n2Cc1ccc(F)cc1
COc1ccc(NC(=O)c2ccco2)cc1NC(=O)COc1ccc(C)c(C)c1
CCN(c1ccc(NC(=O)COC(=O)CCc2nc3ccccc3n2-c2ccccc2)cc1)C(C)C
COC(=O)c1c(NC(=O)CN2C(=O)NC(CCc3ccccc3)C2=O)sc2c1CCCCC2 (configuration not stated)
Cn1c(=O)c2c(nc(NCCc3ccccc3)n2Cc2ccccc2Br)n(C)c1=O
COc1ccccc1CNC(=O)CN1CCC(n2cnc3cc(F)ccc32)CC1
Cc1ccc(NC2=C(c3ccc(C(F)(F)F)cc3)C(=O)c3ccccc32)cc1F
CCOC(=O)c1cnc2c(C)cc(C)cc2c1Nc1ccc(N2CCOCC2)cc1
CC(=O)Nc1ccc(Nc2c([N+](=O)[O-])cc(S(C)(=O)=O)cc2[N+](=O)[O-])cc1
COc1cccc(NC(=O)C(Sc2nc3ccccc3c(=O)n2CC(C)C)c2ccccc2)c1 (configuration not stated)
CC(C)c1ccc(S(=O)(=O)Nc2ccc(O)c(Sc3nc4ccccc4s3)c2)cc1
COc1ccc(CCNC(=O)CSc2nc(-c3ccc(OC)c(OC)c3)ccc2C#N)cc1
COc1ccc(C(=O)COC(=O)CCCC(=O)Nc2cc(C(F)(F)F)ccc2Cl)cc1
COc1cc(C(=O)N(Cc2ccc(C(C)C)cc2)C2CCS(=O)(=O)C2)cc(OC)c1OC (configuration not stated)
CCCC(=O)Nc1cc2nn(-c3ccccc3)nc2cc1C
Cc1ccc2oc3c(c(=O)c2c1)C(c1ccc(O)cc1)N(Cc1ccc2c(c1)OCO2)C3=O (configuration not stated)
Cc1[nH]c2ccccc2c1/C=N/NC(=O)CNC(=O)c1ccc2c(c1)OCO2
Cc1ccccc1NC(=O)CSC1=NCCN1
COc1ccccc1OCCCn1c(-c2ccc(Cl)cc2)nc2ccccc2c1=O
Cc1cc(C)c[n+](-c2nc3ccccc3nc2[N-]S(=O)(=O)c2cccs2)c1
CC1CCCN(Cc2c(O)ccc3c(=O)c(Oc4ccc(C(C)(C)C)cc4)c(C(F)(F)F)oc23)C1 (configuration not stated)
CCn1c(=O)c(=O)n(CC)c2cc(N3CCCCC3)c(NC(=O)c3cccc(F)c3)cc21
COc1cccc(CNC(=O)CCc2nc(-c3ccc(C)cc3)no2)c1
COc1cc(OC)c(C2C=C(C(=O)O)Nc3ncnn32)cc1OC (configuration not stated)
CCCn1c(N)c(C(=O)CSc2nnc(-c3cccnc3)n2-c2ccc(C)cc2C)c(=O)[nH]c1=O
CCCCCC(=O)NC(=S)NNC(=O)c1ccc([N+](=O)[O-])cc1
CCOC(=O)c1c(-c2ccc(OC)cc2)oc2ccc(OCc3ccc(C(=O)OC)cc3)cc12
CC(C)c1ccc(OCC(=O)N(Cc2ccc(N(C)C)cc2)C2CCS(=O)(=O)C2)cc1 (configuration not stated)
CCN(C(=O)Cn1cc(S(=O)(=O)N2CCN(c3ccccc3F)CC2)c2ccccc2c1=O)c1ccc(C)c(C)c1
Cc1nn(Cc2ccc(Cl)cc2)c(Cl)c1/C=N/NC(=O)CNc1ccccc1F
CC(C)(C)c1ccc(C(=O)NCc2nnc(SCC(=O)N3CCCc4ccccc43)n2-c2ccccc2)cc1
COc1ccccc1N1CCN(CC(=O)NC(=O)NCc2ccco2)CC1
CC(=O)N1CCN(CC(=O)Nc2ccc(SC(F)F)cc2)CC1
Cc1ccc(Cl)cc1NC(=O)/C(C#N)=C\c1cn(Cc2ccc(F)cc2)c2ccccc12
COc1ccc(NS(=O)(=O)c2ccc(NC(=S)NC(=O)/C=C/c3ccc(C)cc3)cc2)nn1
N#CCOc1ccc(C2=NO[C@@H]3[C@@H]4C[C@@H]([C@H]5C(=O)N(c6ccc7c(c6)OCO7)C(=O)[C@@H]45)[C@H]23)cc1
Cc1ccc(S(=O)(=O)c2nc(-c3cccs3)oc2N2CCCCC2)cc1
CCCCn1c(=O)c(CCC(=O)OCC(=O)Nc2ccc(C)c(Cl)c2)nc2ccccc21
Cc1c(Cl)cccc1NC(=O)Cn1cc(C(=O)c2cccs2)c2ccccc21
O=C(CCc1ccc(S(=O)(=O)N2CCOCC2)cc1)NN=C1CCCCCCC1
Cc1ccc(CN2C(=O)SC(Nc3ccccc3)C2=O)cc1 (configuration not stated)
COc1ccc(CCNC(=O)/C(C#N)=C2\N=C(NC(=O)c3cccs3)c3ccccc32)cc1
CCc1c(C)sc(NC(=O)C2c3ccccc3Oc3ccccc32)c1C(=O)OC(C)C
COc1ccc(/C(C)=N/Nc2cc(C(F)(F)F)ccc2Cl)c(OC)c1
Cc1ccccc1-c1nc2cc(NC(=O)c3cccc(OCCC(C)C)c3)ccc2o1
CCCc1c(C)nc2c(Br)cccc2c1Cl
CCCCCNC(=O)c1cccnc1SCC(=O)Nc1ccccc1OC
